Data from PubChem BioAssay (EPA / NIEHS).
Several values for one entry are separate records, joined by “and”; a condition that tells them apart may be missing. Equal values may be shown once. A structure can be active in one record and inactive in another. Activity calls are given as the source filed them. The calls were made as follows: active = hit-call score of the fitted dose curve at least 0.9, where 1 is the maximum; inactive = score below 0.9.

read-out: Plasminogen activator inhibitor-1 (PAI1), SERPINE1 (gene 5054); test: BSK_MyoF_PAI1: BioMAP Diversity Plus: MyoF Assay for Plasminogen activator inhibitor-1 (PAI1) Biomarker Activity (AID 2284256); conditions: primary human lung fibroblasts
Description: BSK_MyoF is a cell-based, multiplexed-readout assay that uses lung fibroblasts, […], with measurements taken at 24 hours after chemical dosing in a microplate: 96-well plate.BSK_MyoF_PAI1 is an assay component measured in the BSK_MyoF assay. It measures PAI-1 antibody related to regulation of gene expression using ELISA technology.Data from the assay component BSK_MyoF_PAI1 was analyzed at the endpoint, BSK_MyoF_PAI1, in the positive analysis fitting direction relative to DMSO as the negative control and baseline of activity. Using a type of binding reporter, gain or loss-of-signal activity can be used to understand protein changes. To generalize the intended target to other relatable targets, this assay endpoint is annotated to the 'cytokine' intended target family, where the subfamily is 'plasmogen activator inhibitor'.
The levels of cell surface (or secreted, indicated by the prefix "s") biomarker endpoints were measured by ELISA. Overt cytotoxicity to cells in confluent adherent cultures (all systems other than the BT system) was assessed by measuring total protein levels using sulforhodamine B (SRB) staining in parallel cultures at the time of biomarker measurements, indicated as SRB endpoints. For proliferation assays for adherent cell types, individual cell types are cultured at sub-confluence and relative cell numbers quantified by SRB staining at time points optimized for each system (48 h: 3C and CASM3C systems; 72 h: BT and HDF3CGF systems; 96 h: SAg system). SRB was performed by staining cells with 0.1% SRB after fixation with 10% TCA and reading wells at 560 nm.Viability and proliferation of PBMC (T cells) was quantified by Alamar Blue reduction for the SAg and BT systems. For PBMC viability (referred to as PBMC Cytotoxicity within the assay endpoint names), cells were plated (75,000/well in a 96-well plate) and then chemical samples added for 1 h before addition of activators, SEB and TSST-1 (20 ng/mL final concentration each). Cells were incubated for 90 h. Then, Alamar Blue (20 uL/well) (Invitrogen, Cat DAL1100) was added for 6 h, and the plates were read with a fluorescence microplate reader at 546/580 nm (excitation/emission). For PBMC proliferation, cells were plated and activated as above but incubated for only 16 h prior to addition of Alamar Blue. Plates were read after 6 h.

| Structure (SMILES) | outcome | AC50 |
| --- | --- | --- |
| C=C(C)C(=O)OCC(F)(F)C(F)(F)C(F)(F)C(F)(F)C(F)(F)C(F)(F)C(F)(F)F | inactive | – |
| CCN(CC)c1ccc2c(C)cc(=O)oc2c1 | inactive | – |
| CC(=O)Nc1ccc(N=Nc2cc(C)ccc2O)cc1 | inactive | – |
| C=C(C)C(=O)OCC(F)(F)C(F)(F)C(F)(F)F | inactive | – |
| OCC(F)(F)C(F)(F)C(F)(F)C(F)(F)C(F)(F)C(F)(F)F | inactive | – |
| C=CC/C=C/C/C=C/C/C=C/C | – | 0.016 µM (active) |
| CCCCCCCCC(F)(F)C(F)(F)C(F)(F)C(F)(F)C(F)(F)C(F)(F)F | inactive | – |
| O=C(O)C(F)(F)C(F)(F)C(F)(F)C(F)(F)C(F)(F)C(F)(F)C(F)(F)C(F)(F)C(F)(F)C(F)(F)C(F)(F)C(F)(F)F | inactive | – |
| FC(F)(F)C(F)(F)C(F)(F)CI | inactive | – |
| O=C(O)C(F)(F)C(F)(F)OC(F)(F)F | inactive | – |
| OCC(F)(F)C(F)(F)C(F)(F)C(F)(F)C(F)(F)C(F)F | inactive | – |
| O=S(=O)(OCCOC(F)(F)F)C(F)(F)F | inactive | – |
| C=C(C)C(=O)OCCC(F)(F)C(F)(F)C(F)(F)C(F)(F)C(F)(C(F)(F)F)C(F)(F)F | inactive | – |
| OCCCC(F)(F)C(F)(F)C(F)(F)F | inactive | – |
| CO[Si](OC)(c1ccccc1)c1ccccc1 | – | 30.5 µM (active) |
| FC(F)(I)C(F)(F)C(F)(F)C(F)(F)I | – | 55.6 µM (active) and 46 µM (active) and 56.7 µM (active) |
| CCCCCCCOC(=O)c1ccccc1C(=O)OCCCCCCC | inactive | – |
| FC(F)(F)C(F)(F)C(F)(F)C(F)(F)C(F)(F)C(F)(F)CCS | inactive | 0.0795 µM (active) |
| O=C(O)C(F)(OC(F)(F)C(F)(OC(F)(F)C(F)(OC(F)(F)C(F)(F)C(F)(F)F)C(F)(F)F)C(F)(F)F)C(F)(F)F (stereo not given) | inactive | – |

| Structure (SMILES) | outcome | AC50 |
| --- | --- | --- |
| O[Si](c1ccccc1)(c1ccccc1)c1ccccc1 | – | 20 µM (active) |
| CCCCOCCOCCOC(=O)CCCCC(=O)OCCOCCOCCCC | inactive | – |
| CCc1c(Br)c(Br)c(Br)c(Br)c1Br | inactive | – |
| C#C[C@]1(O)CC[C@H]2[C@@H]3CCc4cc(OC)ccc4[C@H]3CC[C@@]21C | inactive | – |
| O=C(CC(=O)C(F)(F)C(F)(F)F)C(F)(F)F | inactive | – |
| C=CC(F)(F)C(F)(F)C(F)(F)C(F)(F)C(F)(F)C(F)(F)C(F)(F)C(F)(F)C=C | inactive | – |
| FC1CC(F)(F)C(F)(F)C1(F)F (stereo not given) | inactive | – |
| CCCCCCCCCCCCCCCC[N+](C)(C)Cc1ccccc1 | – | 2.47 µM (active) |
| C=CC(F)(F)C(F)(F)C(F)(F)C(F)(F)C(F)(F)C(F)(F)C(F)(F)C(F)(F)F | inactive | – |
| FC(F)(F)C(F)(F)CNCC(F)(F)C(F)(F)F | inactive | – |
| COC(=O)CCC(F)(F)C(F)(F)C(F)(F)C(F)(F)F | inactive | – |
| O=C(O)C(F)(F)C(F)(F)C(F)(F)C(F)(F)F | inactive | – |
| C=CC(=O)OCC(F)(F)C(F)(F)C(F)(F)C(F)(F)COC(=O)C=C | – | 15.4 µM (active) and 16.7 µM (active) |
| OCCCC(F)(F)C(F)(F)C(F)(F)C(F)(F)C(F)(F)C(F)(F)C(F)(F)F | – | 51.2 µM (active) and 52.2 µM (active) |
| O=C(O)C(F)(F)C(F)(F)C(F)(F)C(F)(F)C(F)(F)C(F)(F)C(F)(F)C(F)(F)C(F)(F)C(F)F | inactive | 23.6 µM (active) |
| O=C(O)C(F)(F)C(F)(F)C(F)(F)C(F)(F)C(F)(F)C(F)(F)C(F)(F)C(F)(F)Cl | – | 48.2 µM (active) and 48.5 µM (active) |
| CCCCNc1ccccc1 | inactive | – |
| O=C(O)C(F)(F)C(F)(F)F | inactive | – |
| O=S(=O)(OCC(F)F)C(F)(F)F | inactive | – |
